# According to PubChem BioAssay AID2729 (National Center for Advancing Translational Sciences (NCATS), 2010):
# This is one part of the list. Inconclusive results are not listed. Values without a mark were called inactive. Calls follow the shape of the dose curve; as a rule, active = well fitted inhibition curve with a large enough effect; inconclusive = small, poorly fitted or top-dose-only effect, or effect the other way; inactive = flat fitted curve, though single readings scatter.
# Test: High Content Assay for Compounds that inhibit the Assembly of the Perinucleolar Compartment: WI-38 Cytotoxicity
# Details: WI-38 normal lung fibroblasts, ATPLite luminescence ATP viability, 24 h; series mostly up to 46.1 µM; activity change, negative = cytotoxicity: at the top concentration
# Excerpt: High Content Assay for Compounds that inhibit the Assembly of the Perinucleolar Compartment
# NIH Chemical Genomics Center [NCGC]
# NIH Molecular Libraries Probe Centers Network [MLPCN]
# Assay Submitter (PI): Sui Huang, Northwestern University, Feinberg School of Medicine, Cell and Molecular Biology, Chicago, Illinois.
# The perinucleolar compartment (PNC) is a non-membrane-bound nuclear subdomain that is associated with but structurally distinct from the nucleolus. The PNC is a heritable trait, in which the number of PNCs per cell in daughter cells often mimics that of their mother cells. The PNC is heterogeneous in shape, is stable through interphase, disassembles during mitosis, and reassembles in early G1. The PNC is concentrated with newly synthesized RNA polymerase III (pol III) RNAs (MRP RNA, RNAse P H1 RNA, hY RNAs[hY1, 2, 5], Alu RNA, and SRP [7SL] RNA) and RNA binding proteins (nucleolin, PTB, CUG-BP, KSRP, Raver1, Raver2, and Rod).
# Extensive in vitro studies have shown that the PNC is unique to tumor cells and preferentially forms in tumor cells derived from solid tissues. Examination of cancer cell lines from various origins and malignant capacities has shown that PNC prevalence correlates with the malignancy of tumors and has the potential to be developed as a pan-cancer prognostic marker.
# Although the PNC is associated with a DNA locus and a handful of components have been identified, much remains to be investigated regarding the structure and function of the PNC and its mechanistic link to cancer. We have previously shown that PNC prevalence reduction is a valid strategy to identify compounds that can be used to study the structure and function of the PNC. It is necessary, however, to create a screening platform that is able to test a large number of compounds in an automated fashion. Here we report the development and robustness of an automated whole-cell phenotypic image-based screening assay that is capable of identifying such compounds.
# We conducted a followup assay to measure the effect of the lead candidates on cell health in a non-metastatic line, WI-38, by measuring ATP levels (ATPLite).
# 1. Cells at a density of 75-90% confluency in T175 flasks were harvested using 7 ml TrypLE Express cell dissociation reagent. After dissociation (5 minutes room temperature incubation) 10 ml of complete media was added to the TrypLE/cell suspension. The liquid was transferred to a 50 ml Conical tube and cells were pelleted at 1000 RPM for 5 min. Supernatant was removed and cells were resuspended to a final density of 150-200 cells/ul in complete media.
# 2. Cells were plated in 5 ul volume (2000 cells/well) into 1536 well White solid bottom plates and allowed to recover and adhere at 37 C in a humidified 5% CO2 incubator for 4 hours.
# 3. After 4 hour incubation, compound libraries (23 nl of 12.5 uM in columns 5-48) were transferred to the plates in duplicate using a 1536 well pintool. Camptothecin positive control (59 uM final) was added to column 2 and 1:3 dilutions of camptothecin was added to column 3. DMSO negative controls were present in columns 1 and 4.
# 4. After a 24 hour incubation in the 37 C incubator, all wells were treated with 3 ul of ATPLite reagent using a multidrop combi dispenser (ThermoFisher). Bubbles that formed during dispensing were removed by spinning the plates for 1 minutre at 1500 RPM on a table top centrifuge.
# 5. Luminescencent signal was detected on a Viewlux CCD based imager (PerkinElmer) with a clear filter and a 30 second integration time.
# The WI-38 normal human fetal lung fibroblast cell line was provided by Sui Huang of Northwestern University. The media and cell culture reagents were purchased from Invitrogen (Carlsbad, CA), ATPLite came from PerkinElmer.
row,SMILES,"activity change, negative = cytotoxicity"
1,CC1(c2cccc([N+](=O)[O-])c2)CC(C)(C)N(C(=O)c2ccccc2)c2ccccc21 (stereo unspecified),7.08%
2,COC(=O)c1ccc(CSc2ccccc2C)o1,16.6%
3,N=c1c2c(-c3ccccc3)c(-c3ccccc3)n(Cc3ccccc3)c2ncn1CCCO,-13.3%
4,Cn1c2ccccc2c(=O)c2c(=O)n(Cc3ccco3)c(COc3ccccc3)nc21,-2.37%
5,CCOC(=O)c1c(-c2cccc(C)c2)csc1NC(=O)c1c(-c2ccccc2)noc1C,-12.3%
6,COC(=O)C1=C(C)N(c2ccc(Br)cc2)C(=O)/C1=C\c1ccco1,-2.42%
